Results as given in PubChem BioAssay AID540352 (National Center for Advancing Translational Sciences (NCATS), 2011).
Where “and” joins values, the source holds several entries; their conditions need not be identical. Equal entries are not always repeated. Inconclusive results are not listed. Calls of active or inactive are those of the source. Calls follow the shape of the dose curve; as a rule, active = well fitted inhibition curve with a large enough effect; inconclusive = small, poorly fitted or top-dose-only effect; inactive = no such curve, though single readings can be large or run the other way.

Experiment: qHTS for Inhibitos of Bacillus subtilis Sfp phosphopantetheinyl transferase (PPTase): Chemistry Optimization Followup in B. Subtilis 168
Details: B. subtilis 168 growth, BacTiter-Glo luminescence, 5 h; series mostly up to 114 µM
Source text: Phosphopantetheinyl transfer is a process essential to cellular viability and maintenance. Cell-permeable and stable compounds acting as PPTase inhibitors are anticipated to be antimicrobial agents in organisms with complimenting genotypes. […] This experiment evaluated a series of test compounds for antimicrobial activity with B. subtilis 168 (genotype: acpS+ and sfp-), a strain that contains a frameshift mutation in the sfp locus and thus requires a functional AcpS gene product for viability. [Mootz HD, 2001] This strain is expected to be sensitized to cell-permeable AcpS inhibitors, and insensitive to Sfp inhibitors. NIH Chemical Genomics Center [NCGC] NIH Molecular Libraries Probe Centers Network [MLPCN] MLPCN Grant: MH083266-01 Assay Submitter (PI): Michael Burkart, University of California, San Diego
Innoculum preparation. Bacillus subtilis 168 is maintained on lysogeny broth (LB) solidified by the addition of 1.5% w/v agar. Single colonies were used to LB medium (2 mL) and shaken overnight at 30 masculineC. In the morning, this culture (100 ul) was used to seed a fresh LB medium (10 mL) and was shaken at 30 masculineC until the culture OD600 reached 0.5. This culture was diluted 1:100 in fresh LB medium to provide the inoculum below. Bacterial susceptibility. LB medium (2 uL) is dispensed into wells of a sterile white 1536-well plate. Test compounds (23 nL) prepared as serial dilutions in DMSO are added to the plate by pintool transfer. Innoculum (2 uL) is added, the plates are covered with a vented Kalypsys assay lid and incubated at 30 masculineC. After 5 h, Bac-Titer Glo (4 uL; Promega Corp, Madison, WI) is added to the plates. They are incubated 10 minutes at room temperature and then the luminescence detected in a ViewLux multimodal plate reader.

Potency, active:
FC(F)(F)c1cc(N2CCN(C(=S)Nc3cc(Cl)ccn3)CC2)cc(C(F)(F)F)c1 37.3 µM
COc1ccnc(NC(=S)N2CCN(c3cccc(Cl)c3Cl)CC2)c1 9.37 µM
Cc1cc(C)nc(NC(=S)N2CCN(c3ccc(Cl)cc3C(F)(F)F)CC2)c1 9.37 µM
Cc1ccnc(NC(=S)N2CCN(c3cc(F)cc(Cl)c3)CC2)c1 5.91 µM
Cc1ccnc(NC(=S)N2CCN(c3cccc(C(F)(F)F)c3)CC2)c1 41.8 µM and 14.8 µM and 16.7 µM
COc1ccnc(NC(=S)N2CCN(c3ncc(C(F)(F)F)cc3Cl)CC2)c1 14.8 µM
FC(F)(F)c1cnc(N2CCN(C(=S)Nc3cc(Cl)ccn3)CC2)c(Cl)c1 14.8 µM
Cc1cc(C)nc(NC(=S)N2CCN(c3cc(Cl)c(Cl)cc3Cl)CC2)c1 21 µM
Cc1ccnc(NC(=S)Nc2cccc(C(F)(F)F)c2)c1 16.7 µM
FC(F)(F)c1cccc(N2CCN(C(=S)Nc3ncnc4ccccc34)CC2)c1 6.63 µM
COc1ccnc(NC(=S)N2CCN(c3ccc(Cl)cc3Cl)CC2)c1 13.2 µM
FC(F)(F)c1cccc(N2CCN(C(=S)Nc3ccccn3)CC2)c1 46.9 µM
FC(F)(F)c1cccc(N2CCN(C(=S)Nc3nccc4ccccc34)CC2)c1 2.35 µM
Cc1ccnc(NC(=S)N2CCN(c3ccc(Cl)c(Cl)c3)CC2)c1 11.8 µM
Cc1ccnc(NC(=S)N2CCCN(c3cccc(C(F)(F)F)c3)CC2)c1 16.7 µM
Cc1ccnc(NC(=S)N2CCN(c3ccc(Cl)cc3Cl)CC2)c1 16.7 µM
S=C(Nc1cc(Cl)ccn1)N1CCN(c2cc(Cl)cc(Cl)c2)CC1 13.2 µM

Potency, inactive:
Cc1cc(C)nc(NC(=S)N2CCN(c3ccncc3)CC2)c1
Cc1ccnc(NC(=S)N2CCN(c3cccc(C(F)(F)F)c3)C2)c1
Cc1ccnc(NC(=S)NCCN(C)c2cccc(C(F)(F)F)c2)c1
Cc1cc(C)nc(NC(=S)N2CCN(c3ncccc3C#N)CC2)c1
Cc1ccnc(NC(=S)N2CCN(c3ccc(N)cc3)CC2)c1
Cc1cccc(NC(=S)N2CCN(c3cccc(C(F)(F)F)c3)CC2)c1
COc1cccc(NC(=S)N2CCN(c3ccc(Cl)c(Cl)c3)CC2)n1
